CBFb-RUNX1 inh = qHTS Assay for Compounds Blocking the Interaction Between CBF-beta and RUNX1 for the Treatment of Acute Myeloid Leukemia. AID 1477, 2009. Runt-related transcription factor 1 (Homo sapiens) + Core-binding factor subunit beta …. AlphaScreen CBFb-His/RUNX1-biotin binding, biochemical. 230,000 tested, under 10 active. Potency, µM (doses to about 59.8 µM), usual class: inhibitors
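Bead-based AlphaScreen assay; binding partners His-tagged CBF-beta and biotinylated RUNX1 at 30 nM each. Compound exposure 15 min after a 20-min protein preincubation; bead step 90 min; all steps at room temperature.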
KCNH2 3.1 inh = qHTS for Inhibitors of KCHN2 3.1: Mutant qHTS; U2OS KCNH2 3.1, thallium flux FluxOr; hits give low values; 340,000 compounds, 0.95% hits; AID 720553, 2013; activity change, % (tested at about 1.8 µM); Potassium voltage-gated channel subfamily H member 2, brain isoform KCNH2 3.1 (human);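 active = maximum activity change below -70%; inconclusive = maximum activity change from -70% to -50%; inactive = maximum activity change above -50%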;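 note: thallium influx rate constant from kinetic fluorescence after stimulation buffer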
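U2OS cells transduced with KCNH2 3.1 mutant virus (1.77 x 10^8 /mL, 4 h), plated overnight at 37 C, loaded 45 min with FluxOr dye plus Red40 quencher. Thallium flux rate constant from kinetic reads after stimulation buffer, normalised to controls.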
hERG WT inh = qHTS for Inhibitors of KCHN2 3.1: Wildtype qHTS; Voltage-gated inwardly rectifying potassium channel KCNH2 (Homo sapiens), Q12809; U2OS, BacMam KCNH2, thallium flux FluxOr; hits give low values; activity change, % at 1.84 µM; 340,000 compounds, 0.37% hits; AID 720551, 2013;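 active = maximum activity change below -70%; inconclusive = maximum activity change between -70% and -50%; inactive = maximum activity change above -50%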
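U2OS cells were transduced with wild-type KCNH2 virus (2.03 x 10^8 / mL) for 4 h at room temperature, then cultured overnight at 37 C. Thallium flux was read with FluxOr dye. Rate constants were normalized to DMSO controls.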
PLK1 PBD block = qHTS for Inhibitors of PLK1-PDB (polo-like kinase 1 - polo-box domain): Primary Screen. Potency, µM, actives largely listed as inhibitors. AID 720504, 2013. Serine/threonine-protein kinase PLK1 (Homo sapiens), P53350. 360,000 compounds, 2.8% hits. Plk1 PBD binding of FITC phosphopeptide, fluorescence polarization; note: series mostly up to about 57 µM; nearly all actives have a fitted effect of over 65% in size
VDR inh = Inhibitors of the vitamin D receptor (VDR): qHTS. Vitamin D3 receptor (Homo sapiens), P11473. 400,000 compounds, 0.93% hits. Potency, µM, hits mostly inhibitors. VDR-SRC2-3 peptide fluorescence polarization, 2 h
Target sequence (P11473 whole entry, looked up): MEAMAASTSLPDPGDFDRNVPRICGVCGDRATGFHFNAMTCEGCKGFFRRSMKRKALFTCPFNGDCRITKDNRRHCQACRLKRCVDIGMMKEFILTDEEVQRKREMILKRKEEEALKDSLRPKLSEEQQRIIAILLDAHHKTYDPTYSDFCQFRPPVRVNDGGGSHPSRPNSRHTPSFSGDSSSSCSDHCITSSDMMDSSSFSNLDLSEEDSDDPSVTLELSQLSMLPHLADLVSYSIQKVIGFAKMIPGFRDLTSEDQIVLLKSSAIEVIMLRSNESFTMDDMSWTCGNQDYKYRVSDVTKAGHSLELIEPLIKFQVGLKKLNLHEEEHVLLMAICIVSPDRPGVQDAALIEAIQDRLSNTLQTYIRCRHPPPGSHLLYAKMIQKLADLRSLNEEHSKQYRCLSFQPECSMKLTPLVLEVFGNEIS
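Two reagent solutions held at 4 deg C in the dark were dispensed, compounds pinned at 23 nl, and the mixture incubated 2 h at room temperature. Read-out: fluorescence polarization of VDR–SRC2-3 peptide binding.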
MBNL1-CUG inh = qHTS Assay for Inhibitors of MBNL1-poly(CUG) RNA binding; TR-FRET MBNL1-His/biotin-(CUG)12 binding, 665/545 ratio; Potency, µM (highest dose often 57.5 µM), most hits filed as inhibitors; 280,000 compounds, 0.036% hits; active = well fitted inhibition curve with a large enough effect in the signal ratio, with a control signal flat, not every such curve was filed as active; inconclusive = small, poorly fitted or top-dose-only effect, or effect the other way, or a change in a side signal; inactive = no such curve, though single readings can be large or run the other way; the % refers to the signal ratio
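His-tagged MBNL1 binding to biotinylated (CUG)12 RNA was measured by TR-FRET using terbium anti-His antibody (0.055 ng/ul final) and streptavidin-XL665 (5 nM final). Compounds were titrated 92 nM to 58 uM; 60 min at room temperature.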
Of the large screens only hits and unclear results are named; the others gave an inactive call. A selection: hits, their analogues and other compounds. The true share with any hit is near 3.8%. Unless noted, calls come from the whole dose curve; as a rule, active = well fitted curve in the direction sought with a large enough effect; inconclusive = small, poorly fitted or top-dose-only effect, or another doubt; inactive = no such curve, though single readings can be large; an effect the other way counts as inactive or inconclusive.

CCCC1([C@H](O)C/C=C/[C@H]2[C@H](O)CC(=O)[C@@H]2CCCCCCC(=O)OC)CCC1	CBFb-RUNX1 inh inconclusive (no result: KCNH2 3.1 inh, hERG WT inh, PLK1 PBD block, MBNL1-CUG inh)
CCc1nnc(NC(=O)CSc2nc(-c3ccccc3)c(-c3ccccc3)o2)s1	none
C=C1CCN(C(Cc2ccccc2)C(=O)N2CCOCC2)S(=O)(=O)c2ccccc21 (stereo unspecified)	none (no result: KCNH2 3.1 inh, hERG WT inh, PLK1 PBD block, MBNL1-CUG inh)
O=C(O)C(O)c1ccco1 (stereo unspecified)	PLK1 PBD block 27µM (no result: MBNL1-CUG inh)
COc1ccc2c(c1)OC[C@H]1[C@H]2N2C(=O)CN(Cc3ccc(F)cc3)C(=O)[C@@]2(C)[C@H]1c1ccccc1	VDR inh inconclusive (no result: CBFb-RUNX1 inh, MBNL1-CUG inh)
Nc1cc(N)nc(SCC(=O)N2CCN(S(=O)(=O)c3ccccc3)CC2)n1	hERG WT inh -89.6, PLK1 PBD block inconclusive
O=C(NC(NC(=S)Nc1ccccc1Cl)C(Cl)(Cl)Cl)c1cccc(Cl)c1 (stereo unspecified)	PLK1 PBD block inconclusive
Cc1cc(C)cc(C(=O)Nc2ccc(-c3nc4ncccc4o3)cc2)c1	none (no result: CBFb-RUNX1 inh, KCNH2 3.1 inh, hERG WT inh, PLK1 PBD block, MBNL1-CUG inh)
Cc1ccc(C(=O)Oc2ccc(C(=O)COC(=O)C3CC(=O)N(Cc4ccco4)C3)cc2)cc1 (stereo unspecified)	CBFb-RUNX1 inh inconclusive, KCNH2 3.1 inh -87.3, PLK1 PBD block inconclusive
O=S(=O)(Nc1nc2ccccc2nc1Nc1ccc2c(c1)OCO2)c1ccccc1	KCNH2 3.1 inh -96, PLK1 PBD block inconclusive
COc1ccc(CCNC(=S)NNC(=O)c2c(Br)c(C)nn2C)cc1OC	KCNH2 3.1 inh -74.6 (no result: CBFb-RUNX1 inh)
COC(=O)c1ccc(NC(=O)c2ccccc2N(C)S(=O)(=O)c2ccccc2)cc1	PLK1 PBD block 24µM
N/C(=C\C(=O)c1cc(Cl)ccc1O)C(Cl)(Cl)Cl	PLK1 PBD block 6.7µM, VDR inh inconclusive (no result: MBNL1-CUG inh)
CCCCCC(=O)Nc1cccc(S(=O)(=O)NC2=NCCCCC2)c1	none (no result: CBFb-RUNX1 inh, MBNL1-CUG inh)
COc1ccc(N2CCN(C(=O)c3cn(Cc4ccccc4)nc3-c3cccnc3)CC2)cc1	none (no result: CBFb-RUNX1 inh, MBNL1-CUG inh)
Cc1cccc(OCC(=O)N(Cc2cccc(Cl)c2)Cc2ccco2)c1C	none (no result: CBFb-RUNX1 inh, KCNH2 3.1 inh, hERG WT inh, PLK1 PBD block, MBNL1-CUG inh)
CN1CCN(c2ccc(NC(=O)c3sc4ccccc4c3Cl)cc2)CC1	KCNH2 3.1 inh -74.4
COc1ccc(C(=O)CN2CCN(CCN3C(=O)c4cccc5cccc(c45)C3=O)CC2)cc1	PLK1 PBD block 19µM, VDR inh inconclusive (no result: CBFb-RUNX1 inh, MBNL1-CUG inh)
Cc1coc2c1c(C)cc1oc(=O)cc(C)c12	none (no result: CBFb-RUNX1 inh, KCNH2 3.1 inh, hERG WT inh, PLK1 PBD block, MBNL1-CUG inh)
CCOC(=O)N1CC=C2C(C#N)=C(N)C(C#N)(C#N)[C@H](c3ccc(OCC)c(OCC)c3)[C@H]2C1	none (no result: KCNH2 3.1 inh)
O=C1/C(=C\c2cccc([N+](=O)[O-])c2O)SC(=S)N1Cc1ccccc1	PLK1 PBD block 17µM, VDR inh inconclusive, MBNL1-CUG inh inconclusive (no result: CBFb-RUNX1 inh)
COC(=O)c1ccccc1NC(=O)c1ccccc1N(C)S(=O)(=O)c1ccccc1	none
O=C(Nc1ccc2ccccc2c1)c1ccc(Cl)cc1Cl	none
CC(=O)Nc1ccc(NC(=O)C(C)OC(=O)c2ccc(OCc3c(C)noc3C)cc2)cc1 (stereo unspecified)	PLK1 PBD block 30µM, VDR inh inconclusive
O=C(Nc1ccc(NC(=O)C2CC2)cn1)c1ccccc1Cl	PLK1 PBD block 24µM
CCOC(=O)C1CCN(C2=NC(=O)/C(=C/c3ccc(Cl)cc3)S2)CC1	none (no result: CBFb-RUNX1 inh)
CCCCc1cc2c(cn1)C(=O)C(C)(OC(C)=O)C(=O)C2 (stereo unspecified)	none (no result: KCNH2 3.1 inh, hERG WT inh, PLK1 PBD block, VDR inh, MBNL1-CUG inh)
COc1ccc(CN(C)C2CCN(C)CC2)cc1OC	none (no result: CBFb-RUNX1 inh)
Nc1ccc(Br)c2cccnc12	CBFb-RUNX1 inh inconclusive, PLK1 PBD block 8.44µM
COc1ccc(-n2nnnc2SCC(=O)N2CCOCC2)cc1	none
O=C(/C=C/c1cccc([N+](=O)[O-])c1)N1CCN(C(=O)c2ccco2)CC1	none
O=C(/C=C/c1ccccc1)N1CCN(C(=O)c2ccco2)CC1	KCNH2 3.1 inh -96
CC(C)CCNC(=O)c1ccc2c(c1)NC(=O)C(CS(=O)(=O)Cc1ccc(F)cc1)N2 (stereo unspecified)	none (no result: CBFb-RUNX1 inh, KCNH2 3.1 inh, hERG WT inh, PLK1 PBD block, MBNL1-CUG inh)

From PubChem
